Rv3671c protease = inhibitors of M. tuberculosis serine protease Rv3671c. inhibition, % at 5.96 µM. 0.048% of 320,000 active; in the data active = inhibition above about 38%;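 note: extracellular domain of Rv3671c used as enzyme; 0% = enzyme with DMSO and 100% = no enzyme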
Mtb UGM inh = blocks M. tuberculosis UGM enzyme. purified UGM, fluorescence polarization probe displacement. inhibition, % at 10 µM. 0.06% of 320,000 active. P9WIQ1. AID 504406; in the data active = inhibition above about 10%, passing the limit was not always enough; inconclusive = no clear call, values can overlap the other calls
Mtb betalactam = beta-lactam sensitization of Mtb H37Rv; M. tuberculosis H37Rv growth with meropenem, percent inhibition; inhibition, % at 25 µM; 0.27% of 330,000 active; call rule not given here;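 note: growth measured after seven days incubation then overnight dye step; 0% = bacteria only wells and 100% = bacteria with antibiotic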
Mtb FBA inh = Mtb fructose-bisphosphate aldolase inhibition | 2.3% of 360,000 active | P9WQA3 | AID 588726 | purified M. tuberculosis FBA, fluorescence read-out | inhibition, % at 1 µM;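 note: 0% = vehicle and 100% = reference inhibitor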
GDH-TPI counter-1 = counter-screen for M. tuberculosis FBA inhibitors: GDH-TPI coupled enzymes; GDH-TPI coupled enzyme counterscreen, NADH absorbance; inhibition, % at 4.8 µM; 1.2% of 360,000 active; AID 588335; in the data active = inhibition above about 30%;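 note: 0% = DMSO wells and 100% = wells lacking the enzyme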
RecA intein inh = Mtb RecA intein splicing inhibition | cell-free RecA intein splicing, fluorescence | 0.75% of 290,000 active | inhibition, % (concentration not given with the values) | P9WHJ3; in the data active = inhibition above about 30%; inconclusive = no clear call, values can overlap the other calls;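 note: 0% = vehicle wells and 100% = reference inhibitor control wells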
Mtb FBA inh conf = Mtb FBA inhibition, confirmed. shares compounds with Mtb FBA inh. purified M. tuberculosis FBA, fluorescence read-out. inhibition, % at 1 µM. 78% of 5,600 active. AID 651616;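 note: 0% = vehicle wells and 100% = reference inhibitor wells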
GDH-TPI counter-2 = inhibits GDH-TPI coupling enzymes, flagging Mtb FBA hits | GDH-TPI coupled enzyme counterscreen, fluorescence | AID 652141 | inhibition, % at 1 µM | shares compounds with Mtb FBA inh | 81% of 5,600 active; in the data active = inhibition above about 10%
GDH-TPI dose = counter-screen for M. tuberculosis FBA inhibitors: GDH-TPI dose response | shares compounds with Mtb FBA inh | GDH-TPI coupled enzyme assay, fluorescence, artifact counterscreen | IC50, µM | 79% of 170 active | AID 652145; call rule not given here
* = called active by the depositor; ? = inconclusive; nt = not tested or not shown; + = active, no number. Sampled rows, rich in hits. Any-hit rate of the full collection: about 4%. Cut-off read from the data, not from the text of the source, unless noted: active = inhibition above about 27%; inactive = the rest.

SMILES	Rv3671c protease	Mtb UGM inh	Mtb betalactam	Mtb FBA inh	GDH-TPI counter-1	RecA intein inh	Mtb FBA inh conf	GDH-TPI counter-2	others
Cc1c(O)ccc2c3c(c(=O)oc12)CCC(C)C3 (configuration not stated)	-20	5	39	103*	12	-19	+	+
N/C(=N\OC(=O)/C=C/c1ccccc1)c1ccccn1	-8	1	45	-4	9	-2	nt	nt
CNC(=O)c1cc2c(s1)CCCCCC2	4	3	-4	8	3	2	nt	nt
Cc1cc2nnc(SC(C)C#N)n2c2ccccc12 (configuration not stated)	-1	3	-13	3	10	0	nt	nt
CC(=O)/C=C(\C)Nc1ccc(-c2cnc(-c3ccccc3)o2)cc1	0	4	75	90*	19	10	91*	76*
COc1ccc(OC)c(/C=N/NC(=O)CN2CCSCC2)c1	-6	1	-1	85*	16	-1	77*	66*
C/C(=N\Nc1ccccc1)c1cc2ccccc2oc1=O	-2	-1	97	65*	11	-1	6	-8
CCOC(=O)c1[nH]c2ccc(OC)cc2c1NC(=O)CCN1CCc2ccccc2C1	5	-1	-4	40*	7	3	87*	83*
Nc1ccn([C@@H]2O[C@H](C(=O)N[C@H](CO)c3ccccc3)[C@@H](O)[C@H]2O)c(=O)n1	nt	nt	nt	1	nt	nt	nt	nt
O=C(NCCO)c1cccc(-c2cccc3nncn23)c1	nt	nt	nt	75*	7	nt	72*	42*
Fc1cc(F)c2nc(Nc3nc4cc5c(cc4s3)OCO5)sc2c1	-6	1	-1	32*	11	0	84*	66*
COc1ccc2sc(-c3ccc(SC)cc3)c(C#CC(C)(C)O)c2c1	-16	1	?	30*	39*	nt	-1	0
O=C(NCc1ccc(F)c(F)c1)C1Cc2c(-c3ccc4c(c3)OCO4)ccnc2O1 (configuration not stated)	nt	nt	nt	49*	-2	nt	177*	136*
COc1ccc(/C=C/C(=O)Nc2ccccc2C(F)(F)F)cc1	5	-1	-3	0	10	1	nt	nt
CCc1nnc(NC(=O)Cc2ccc(OC)c(OC)c2)s1	1	0	0	1	-7	2	nt	nt
COc1ccc(C2CC(c3ccccc3OC(C)=O)=NN2C(C)=O)cc1 (configuration not stated)	1	5	4	50*	15	1	109*	75*
CCOC(=O)c1oc2cccc(OCC(O)CNC(C)C)c2c1C (configuration not stated)	1	-1	-17	91*	8	2	11	-4	GDH-TPI dose=1.5*
CC(C)(C)NC(=O)c1ccc2nccnc2c1	1	0	5	-4	18	1	nt	nt
CCc1cc[n+](C2=C([O-])c3ccccc3C(=O)/C2=N\S(=O)(=O)c2cccs2)cc1	-97	7	1	-7	11	30	nt	nt
COCCOC(=O)c1c(C)oc2ccc(OCc3cc(C(=O)OC)oc3C)cc12	-9	0	77	4	7	3	nt	nt
Cc1cc(C)nc(SCc2cn3c(C)cccc3n2)n1	-1	3	3	2	1	-5	nt	nt
CCCCOc1ccc(Cl)cc1CSc1n[nH]c(C)n1	-3	0	4	2	-9	nt	nt	nt
COC(=O)c1ccc2nc(Nc3nc4ccc(F)cc4s3)sc2c1	-38	1	62	38*	8	-11	131*	122*
Cc1c(OCC(=O)OC(C)(C)C)ccc2c3c(c(=O)oc12)CCC3	-1	-2	50	9	12	5	nt	nt

Source: PubChem BioAssay
